{
  "source": "the supplement of paper PMC4466140",
  "assay_in_all_cases": "SPOT peptide array binding signal intensity (averaged, normalized) (arbitrary units (background-subtracted, floor 0; scale differs between SH3 domains)); higher = stronger binding of the SH3 domain to the peptide",
  "key": {"AgAbp1": {"biological_target": "AgAbp1", "summary_of_the_method": "(§1)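 SH3 domains from four yeast species were expressed as GST fusions in E. coli BL21(DE3) and purified on glutathione Sepharose. Each was incubated at 10 μg/ml overnight at 4°C in TBS-based blocking buffer on cellulose membranes bearing synthetic 15-mer peptides, in which serines replaced cysteines. Bound protein was detected with anti-GST antibody, an HRP anti-mouse secondary and luminol, then imaged and quantified with Genespotter. The binding signal is the normalized, background-subtracted spot intensity averaged over replicates, in arbitrary units that are not the same from one domain to another.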"}, "AgBbc1": {"biological_target": "AgBbc1", "summary_of_the_method": "as §1"}, "AgBem1-D1": {"biological_target": "AgBem1-D1", "summary_of_the_method": "as §1"}, "AgBzz1-D1": {"biological_target": "AgBzz1-D1", "summary_of_the_method": "as §1"}, "AgBzz1-D2": {"biological_target": "AgBzz1-D2", "summary_of_the_method": "as §1"}, "AgCyk3": {"biological_target": "AgCyk3", "summary_of_the_method": "as §1"}, "AgFus1": {"biological_target": "AgFus1", "summary_of_the_method": "as §1"}, "AgHof1": {"biological_target": "AgHof1", "summary_of_the_method": "as §1"}, "AgHse1": {"biological_target": "AgHse1", "summary_of_the_method": "as §1"}, "AgLsb1": {"biological_target": "AgLsb1", "summary_of_the_method": "as §1"}, "AgLsb4": {"biological_target": "AgLsb4", "summary_of_the_method": "as §1"}, "AgMyo5": {"biological_target": "AgMyo5", "summary_of_the_method": "as §1"}, "AgNbp2": {"biological_target": "AgNbp2", "summary_of_the_method": "as §1"}, "AgRvs167": {"biological_target": "AgRvs167", "summary_of_the_method": "as §1"}, "AgSho1": {"biological_target": "AgSho1", "summary_of_the_method": "as §1"}, "AgSla1-D1-D2": {"biological_target": "AgSla1-D1-D2", "summary_of_the_method": "as §1"}, "AgSla1-D3": {"biological_target": "AgSla1-D3", "summary_of_the_method": "as §1"}, "CaAbp1-D1": {"biological_target": "CaAbp1-D1", "summary_of_the_method": "as §1"}, "CaAbp1-D2": {"biological_target": "CaAbp1-D2", "summary_of_the_method": "as §1"}, "CaBbc1": {"biological_target": "CaBbc1", "summary_of_the_method": "as §1"}, "CaBem1-D1": {"biological_target": "CaBem1-D1", "summary_of_the_method": "as §1"}, "CaBzz1-D1": {"biological_target": "CaBzz1-D1", "summary_of_the_method": "as §1"}, "CaBzz1-D2": {"biological_target": "CaBzz1-D2", "summary_of_the_method": "as §1"}, "CaCyk3": {"biological_target": "CaCyk3", "summary_of_the_method": "as §1"}, "CaFus1": {"biological_target": "CaFus1", "summary_of_the_method": "as §1"}, "CaHof1": {"biological_target": "CaHof1", "summary_of_the_method": "as §1"}, "CaHse1": {"biological_target": "CaHse1", "summary_of_the_method": "as §1"}, "CaLsb1": {"biological_target": "CaLsb1", "summary_of_the_method": "as §1"}, "CaLsb4": {"biological_target": "CaLsb4", "summary_of_the_method": "as §1"}, "CaMyo5": {"biological_target": "CaMyo5", "summary_of_the_method": "as §1"}, "CaNbp2": {"biological_target": "CaNbp2", "summary_of_the_method": "as §1"}, "CaRvs167": {"biological_target": "CaRvs167", "summary_of_the_method": "as §1"}, "CaRvs167-3": {"biological_target": "CaRvs167-3", "summary_of_the_method": "as §1"}, "CaSho1": {"biological_target": "CaSho1", "summary_of_the_method": "as §1"}, "CaSla1-D1-D2": {"biological_target": "CaSla1-D1-D2", "summary_of_the_method": "as §1"}, "CaSla1-D3": {"biological_target": "CaSla1-D3", "summary_of_the_method": "as §1"}, "ScAbp1": {"biological_target": "ScAbp1", "summary_of_the_method": "as §1"}, "ScBbc1": {"biological_target": "ScBbc1", "summary_of_the_method": "as §1"}, "ScBem1-D1": {"biological_target": "ScBem1-D1", "summary_of_the_method": "as §1"}, "ScBzz1-D1": {"biological_target": "ScBzz1-D1", "summary_of_the_method": "as §1"}, "ScBzz1-D2": {"biological_target": "ScBzz1-D2", "summary_of_the_method": "as §1"}, "ScCyk3": {"biological_target": "ScCyk3", "summary_of_the_method": "as §1"}, "ScFus1": {"biological_target": "ScFus1", "summary_of_the_method": "as §1"}, "ScHof1": {"biological_target": "ScHof1", "summary_of_the_method": "as §1"}, "ScHse1": {"biological_target": "ScHse1", "summary_of_the_method": "as §1"}, "ScLsb1": {"biological_target": "ScLsb1", "summary_of_the_method": "as §1"}, "ScLsb2": {"biological_target": "ScLsb2", "summary_of_the_method": "as §1"}, "ScLsb3": {"biological_target": "ScLsb3", "summary_of_the_method": "as §1"}, "ScLsb4": {"biological_target": "ScLsb4", "summary_of_the_method": "as §1"}, "ScMyo3": {"biological_target": "ScMyo3", "summary_of_the_method": "as §1"}, "ScMyo5": {"biological_target": "ScMyo5", "summary_of_the_method": "as §1"}, "ScNbp2": {"biological_target": "ScNbp2", "summary_of_the_method": "as §1"}, "ScPex13": {"biological_target": "ScPex13", "summary_of_the_method": "as §1"}, "ScRvs167": {"biological_target": "ScRvs167", "summary_of_the_method": "as §1"}, "ScSho1": {"biological_target": "ScSho1", "summary_of_the_method": "as §1"}, "ScSla1-D1-D2": {"biological_target": "ScSla1-D1-D2", "summary_of_the_method": "as §1"}, "ScSla1-D3": {"biological_target": "ScSla1-D3", "summary_of_the_method": "as §1"}, "SpAbp1-D1": {"biological_target": "SpAbp1-D1", "summary_of_the_method": "as §1"}, "SpBbc1": {"biological_target": "SpBbc1", "summary_of_the_method": "as §1"}, "SpBzz1-D1": {"biological_target": "SpBzz1-D1", "summary_of_the_method": "as §1"}},
  "data": [
    {"binder": "KTRLRPAFIQQLWSS", "values": [
      {"measurement": "SPOT peptide array binding signal intensity", "setting": "AgAbp1", "value": 12},
      {"measurement": "SPOT peptide array binding signal intensity", "setting": "AgBbc1", "value": 18.8},
      {"measurement": "SPOT peptide array binding signal intensity", "setting": "AgBem1-D1", "value": 181},
      {"measurement": "SPOT peptide array binding signal intensity", "setting": "AgBzz1-D1", "value": 82.5},
      {"measurement": "SPOT peptide array binding signal intensity", "setting": "AgBzz1-D2", "value": 32.5},
      {"measurement": "SPOT peptide array binding signal intensity", "setting": "AgCyk3", "value": 1},
      {"measurement": "SPOT peptide array binding signal intensity", "setting": "AgFus1", "value": 286},
      {"measurement": "SPOT peptide array binding signal intensity", "setting": "AgHof1", "value": 45.5},
      {"measurement": "SPOT peptide array binding signal intensity", "setting": "AgHse1", "value": 630},
      {"measurement": "SPOT peptide array binding signal intensity", "setting": "AgLsb1", "value": 1},
      {"measurement": "SPOT peptide array binding signal intensity", "setting": "AgLsb4", "value": 29.5},
      {"measurement": "SPOT peptide array binding signal intensity", "setting": "AgMyo5", "value": 3},
      {"measurement": "SPOT peptide array binding signal intensity", "setting": "AgNbp2", "value": 94.5},
      {"measurement": "SPOT peptide array binding signal intensity", "setting": "AgRvs167", "value": 2.83},
      {"measurement": "SPOT peptide array binding signal intensity", "setting": "AgSho1", "value": 12},
      {"measurement": "SPOT peptide array binding signal intensity", "setting": "AgSla1-D1-D2", "value": 18},
      {"measurement": "SPOT peptide array binding signal intensity", "setting": "AgSla1-D3", "value": 19.8},
      {"measurement": "SPOT peptide array binding signal intensity", "setting": "CaAbp1-D1", "value": 130},
      {"measurement": "SPOT peptide array binding signal intensity", "setting": "CaAbp1-D2", "value": 38.5},
      {"measurement": "SPOT peptide array binding signal intensity", "setting": "CaBbc1", "value": 82.5},
      {"measurement": "SPOT peptide array binding signal intensity", "setting": "CaBem1-D1", "value": 46},
      {"measurement": "SPOT peptide array binding signal intensity", "setting": "CaBzz1-D1", "value": 58.5},
      {"measurement": "SPOT peptide array binding signal intensity", "setting": "CaBzz1-D2", "value": 59},
      {"measurement": "SPOT peptide array binding signal intensity", "setting": "CaCyk3", "value": 6},
      {"measurement": "SPOT peptide array binding signal intensity", "setting": "CaFus1", "value": 912},
      {"measurement": "SPOT peptide array binding signal intensity", "setting": "CaHof1", "value": 2},
      {"measurement": "SPOT peptide array binding signal intensity", "setting": "CaHse1", "value": 10.8},
      {"measurement": "SPOT peptide array binding signal intensity", "setting": "CaLsb1", "value": 0.5},
      {"measurement": "SPOT peptide array binding signal intensity", "setting": "CaLsb4", "value": 14},
      {"measurement": "SPOT peptide array binding signal intensity", "setting": "CaMyo5", "value": 4},
      {"measurement": "SPOT peptide array binding signal intensity", "setting": "CaNbp2", "value": 338},
      {"measurement": "SPOT peptide array binding signal intensity", "setting": "CaRvs167", "value": 17.3},
      {"measurement": "SPOT peptide array binding signal intensity", "setting": "CaRvs167-3", "value": 2},
      {"measurement": "SPOT peptide array binding signal intensity", "setting": "CaSho1", "value": 338},
      {"measurement": "SPOT peptide array binding signal intensity", "setting": "CaSla1-D1-D2", "value": "≤ 0"},
      {"measurement": "SPOT peptide array binding signal intensity", "setting": "CaSla1-D3", "value": 9.5},
      {"measurement": "SPOT peptide array binding signal intensity", "setting": "ScAbp1", "value": 17},
      {"measurement": "SPOT peptide array binding signal intensity", "setting": "ScBbc1", "value": 6.25},
      {"measurement": "SPOT peptide array binding signal intensity", "setting": "ScBem1-D1", "value": 60},
      {"measurement": "SPOT peptide array binding signal intensity", "setting": "ScBzz1-D1", "value": 29.5},
      {"measurement": "SPOT peptide array binding signal intensity", "setting": "ScBzz1-D2", "value": 82.5},
      {"measurement": "SPOT peptide array binding signal intensity", "setting": "ScCyk3", "value": 47},
      {"measurement": "SPOT peptide array binding signal intensity", "setting": "ScFus1", "value": 170},
      {"measurement": "SPOT peptide array binding signal intensity", "setting": "ScHof1", "value": 5.75},
      {"measurement": "SPOT peptide array binding signal intensity", "setting": "ScHse1", "value": 1510},
      {"measurement": "SPOT peptide array binding signal intensity", "setting": "ScLsb1", "value": "≤ 0"},
      {"measurement": "SPOT peptide array binding signal intensity", "setting": "ScLsb2", "value": "≤ 0"},
      {"measurement": "SPOT peptide array binding signal intensity", "setting": "ScLsb3", "value": 74.5},
      {"measurement": "SPOT peptide array binding signal intensity", "setting": "ScLsb4", "value": 1.5},
      {"measurement": "SPOT peptide array binding signal intensity", "setting": "ScMyo3", "value": 10},
      {"measurement": "SPOT peptide array binding signal intensity", "setting": "ScMyo5", "value": 3.5},
      {"measurement": "SPOT peptide array binding signal intensity", "setting": "ScNbp2", "value": 121},
      {"measurement": "SPOT peptide array binding signal intensity", "setting": "ScPex13", "value": 6.25},
      {"measurement": "SPOT peptide array binding signal intensity", "setting": "ScRvs167", "value": 13},
      {"measurement": "SPOT peptide array binding signal intensity", "setting": "ScSho1", "value": 431},
      {"measurement": "SPOT peptide array binding signal intensity", "setting": "ScSla1-D1-D2", "value": 36},
      {"measurement": "SPOT peptide array binding signal intensity", "setting": "ScSla1-D3", "value": 27.5},
      {"measurement": "SPOT peptide array binding signal intensity", "setting": "SpAbp1-D1", "value": 54.5},
      {"measurement": "SPOT peptide array binding signal intensity", "setting": "SpBbc1", "value": 4},
      {"measurement": "SPOT peptide array binding signal intensity", "setting": "SpBzz1-D1", "value": 170}
    ]}
  ]
}
